Source: PubChem BioAssay (NCATS)
Results filed as inconclusive are left out. Where a call stands in place of a potency, no number is given. Unmarked numbers belong to inactive results. Calls of active or inactive are those of the source. The call rests on the fitted dose curve; in most records, active means well fitted curve in the direction sought with a large enough effect; inconclusive means small, poorly fitted or top-dose-only effect, or another doubt; inactive means no such curve, though single readings can be large; an effect the other way counts as inactive or inconclusive.

biological target: Cellular tumor antigen p53 (Homo sapiens) (UniProt P04637); assay: Primary qHTS for small molecule compounds that upregulate eGFP-tagged delta133p53alpha (in N-terminal) cells. (AID 2060322); conditions: NCI-H358 eGFP-delta133p53alpha fluorescence, 24 h; activation: stronger effect = higher value; further: nearly all actives have a fitted effect of over 75% in size
Summary of the method: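 NCI-H358 cells pre-induced 24 h with 10 ng/ml doxycycline to express N-terminal eGFP-delta133p53alpha, then dosed 24 h at 37C without doxycycline; fixed, Hoechst-stained, GFP intensity by laser scanning cytometry, normalized to DMSO (0%) and 57.5 uM 5-azacytidine (100%).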

Cellular tumor antigen p53 (Homo sapiens), sequence (P04637 whole entry, looked up): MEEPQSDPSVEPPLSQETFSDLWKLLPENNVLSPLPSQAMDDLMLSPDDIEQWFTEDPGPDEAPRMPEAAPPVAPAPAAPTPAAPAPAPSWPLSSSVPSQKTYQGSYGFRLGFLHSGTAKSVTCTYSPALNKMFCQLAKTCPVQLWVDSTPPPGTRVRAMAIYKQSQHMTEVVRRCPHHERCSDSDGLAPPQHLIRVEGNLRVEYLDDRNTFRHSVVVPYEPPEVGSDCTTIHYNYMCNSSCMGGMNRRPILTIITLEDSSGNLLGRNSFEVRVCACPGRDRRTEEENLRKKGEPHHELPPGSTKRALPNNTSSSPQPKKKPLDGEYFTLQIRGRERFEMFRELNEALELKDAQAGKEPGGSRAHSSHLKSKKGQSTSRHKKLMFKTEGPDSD

SMILES	activation [%]
C=C1CCc2occ(C)c2[C@H]2[C@H]1[C@@]13O[C@@]1(C[C@@H](C)[C@H]3OC(C)=O)[C@H]1O[C@@]21C	-19.6
COC(=O)Cn1nc(-c2cccc(OC)c2)c2ccccc21	-1.67
CCCCCc1ccc(/C=C/C(=O)Nc2cc(Cl)ccc2C(=O)O)cc1	-1
COc1ccc(Oc2c(Cl)cnn(C3c4ccccc4-c4ccccc43)c2=O)cc1	13.4
Nc1ccc(-n2nc(C(F)(F)F)cc2C(F)(F)F)cc1	0.893
CC12CC(O)C(O)C=C1c1cc(O)cc(O)c1C(=O)O2 (centres undefined)	-7.63
O=C(NCC(O)CO)c1ccncc1Nc1ccc(I)cc1F (centres undefined)	19.6
COc1c2c(c(C)c3c1C(=O)OC3)OC1(C)CC(O)C34OC(OC)(OC3(C)C)C(O)CC4(C)C1C2 (centres undefined)	-2.29
O=C(NOC[C@H](O)CO)c1ccc(F)c(F)c1Nc1ccc(I)cc1F	8.59
CC1(C)CC[C@]2(C(=O)O[C@@H]3O[C@H](CO)[C@@H](O)[C@H](O)[C@H]3O)CC[C@]3(C)C(=CCC4[C@@]5(C)C[C@@H](O)[C@H](O)C(CO)(CO)C5CC[C@]43C)C2[C@@H]1O (some centres undefined)	-15.3
C=C1C(=O)OC2/C=C(\CO)CC/C=C(\C=O)C(OC)C(OC(=O)C(C)CC)C12 (centres undefined)	-6.11

biological target: Aldehyde dehydrogenase, mitochondrial (Homo sapiens) (UniProt P05091); assay: qHTS for Inhibitors of the Aldehyde Dehydrogenase Family (ALDH2) Primary screen (AID 2061308); conditions: ALDH2 enzyme inhibition qHTS, 1536-well; series mostly up to 56 µM; further: nearly all actives have a fitted effect of over 55% in size

SMILES	Potency
C=C1C(=O)O[C@@H]2/C=C(\CO)CC/C=C(/C=O)C[C@H](O)[C@@H]12	inactive
CC1CCCC(O)CC(=O)c2c(O)cc(O)cc2CC(=O)O1 (centres undefined)	inactive
O=C(c1ccc(OC(F)F)c(C#Cc2ccccn2)c1)N1Cc2cccnc2C1	inactive
Cc1ccc(C2(COC(=O)C(C)C)CO2)c(OC(=O)C(C)C)c1 (centres undefined)	inactive
C[C@@H]1C(=O)O[C@H]2[C@H](O)C34[C@H]5C[C@@H](C(C)(C)C)C36[C@@H](OC(=O)[C@@H]6O)O[C@@]4(C(=O)O5)[C@@]12O (some centres undefined)	inactive
NC1CCC(Nc2cc(-c3cccc(NCc4cccc(F)c4)n3)c(Cl)cn2)CC1 (centres undefined)	inactive
COc1cc(C(=O)OC[C@H]2O[C@H](O[C@@]3(CO)O[C@@H](CO)[C@H](O)[C@H]3O)[C@H](O)[C@@H](O)[C@@H]2O)ccc1O	inactive
CC1=CC(=O)[C@H]2C(C)(C)CCC[C@]2(C)[C@@]1(O)CO	inactive
C=C1C[C@]23C[C@H]1CC[C@H]2[C@]1(C)CCC[C@@](C)(C(=O)O)[C@H]1[C@@H]3C(=O)O	inactive
C[C@@H]1CCC2C(C)(C)[C@H](O)[C@H](O)C[C@]2(C)[C@@]12Cc1c(O)cc3c(c1O2)CN(CCCC(=O)O)C3=O (some centres undefined)	inactive
CC(=O)OC1CC(C(C)(C)O)OC2CCC3(C)OC4=C(C(=O)C=C5C(C)C(OC(C)=O)C6(C)C(C)OC546)C(O)C3C12C (centres undefined)	inactive
CC(=O)OC1CC(O)(C(C)C)C2C(OC(=O)c3ccc(O)cc3)C=C(C)C(=O)CC12C (centres undefined)	inactive
CC(C)C[C@@H]1NC(=O)[C@@H]2C[C@@]34C[C@@H]5[C@@]6(C)CCCC(C)(C)C6CC[C@@]5(C)N(c5ccccc53)[C@H]4N2C1=O (some centres undefined)	inactive
CC1CCC2(C)C(CC(O)C(O)C23CO3)C1(C)CCC1=CC(O)OC1=O (centres undefined)	inactive
Nc1nc2c(s1)CCN(Cc1ccc(Cl)cc1)CC2	inactive
C#C[C@]1(OC(C)=O)CC[C@H]2[C@@H]3CCC4=C[C@@H](OC(C)=O)CC[C@@H]4[C@H]3CC[C@@]21C	inactive
CO[C@@H]1[C@]2(O)C(=O)N3/C=C\C(C)(C)c4[nH]c5ccccc5c4/C=C\3C(=O)N2[C@]23[C@H](CO)C(C)(C)N2c2ccccc2[C@]13O	inactive
C/C=C/C=C/C(O)=C1\C(O)=C(C)C(=O)[C@@]2(C)OC(=O)[C@@](C)(NC(=O)/C=C/C(=O)O)[C@@H]12	inactive
C=C[C@H]1[C@H](O[C@@H]2O[C@H](CO)[C@@H](O)[C@H](O)[C@H]2O)OC=C(C(=O)OC)[C@H]1CC=O	inactive
C=C1C(=O)O[C@@H]2CC(C)=C([C@@H](C)CCCOC(C)=O)[C@@H](O)[C@H]12	inactive
COc1cc2c(cc1OC)N1C(=O)C[C@@]34C=CC[N@+]5([O-])CC[C@H]2[C@H](CC3)[C@@]145	inactive
Nc1ccc(S(=O)(=O)Nc2nccs2)cc1	inactive
CC(C)/C=C1\NC(=O)C(C(C)C)n2c1nc1c(c2=O)C=CC=CO1 (centres undefined)	inactive
